The text below walks through data of PubChem BioAssay (Tox21).

Each structure is given as a SMILES string. Results filed as inconclusive are left out. Where a call stands in place of a potency, no number is given. Calls of active or inactive are those of the source. Calls follow the shape of the dose curve; as a rule, active = well fitted activation curve with a large enough effect in the repeat runs; inconclusive = weak or mixed curves; inactive = flat fitted curve, though single readings scatter.

This test can be described thus: A CellTox Green Cytotoxicity Assay to monitor cytotoxicity in HEK293 cells - 24 hour (AID 1224875). Also: nearly all actives have a fitted effect of over 45% in size. Conditions: CellTox Green fluorescence; series mostly up to 76.8 µM; activity change: at the top concentration. The source says:
National Center for Advancing Translational Sciences [NCATS]
NIH Chemical Genomics Center [NCGC]
U.S. Environmental Protection Agency [EPA]
National Institutes of Environmental Health Sciences [NIEHS]
National Toxicology Program [NTP]
Cell-based models are critical for drug discovery. Determining the natural cytotoxic effects resulting from test compounds is an essential research activity. A CellTox Green Cytotoxicity Assay to monitor cytotoxicity in real time of continues cell culture during 40 hours of the compound treatment was used to screen Tox21 10K library compounds in Hek293 cells. CellTox Green Cytotoxicity Assay is a nonlytic, homogeneous, biofluorescent method to measure cytotoxicity in cell culture after experimental manipulation. The assay system uses a proprietary asymmetric cyanine dye that is excluded from viable cells but preferentially stains the dead cell's DNA. […] Viable cells produce no appreciable increases in fluorescence. Therefore, the fluorescence signal produced by the binding interaction with dead cell DNA is proportional to cytotoxicity.
The mixture of Hek293 cell suspension and reagents were dispensed at 600cells/6 ul/well in 1536-well tissue culture treated black solid bottom plates using a Multidrop dispenser. After the assay plates were incubated at a 37 C/5% CO2 incubator for 5 hours, 23 nL of compounds dissolved in DMSO, positive and negative controls was transferred to the assay plate by a pintool work station. The plates were incubated at 37 C for 40 hours. The fluorescence intensity were measured at 0h, 8h, 16h, 24h, 32h and 40h time points using ViewLux plate reader during compound treatment.
`C=CC(=O)OCCCCCC(C)C`: the Potency entry is “inactive”.

Take `CCCCC(CC)C(=O)Cl` (stereo not given): the Potency entry was “inactive”.

Consider `O=[N+]([O-])c1ccc(Cl)c(Cl)c1`, for which the Potency result was “inactive”.

Consider `CN(C)C(=O)C(c1ccccc1)c1ccccc1`, for which the Potency result is “inactive”.

Turning to `C=CC#N`, the “activity change” value is -4.68% (inactive).

For `Nc1nc(N)nc(NC2CC2)n1`, the Potency entry is “inactive”.

`Cc1cc(O)ccc1Cl`: the Potency entry is “inactive”.

For `CCCOC(=O)c1ccccc1C(=O)OCCC`, the Potency result was “inactive”.

In the case of `OCCCCO`, the Potency entry was “inactive”.

On to `COC(C)(C)CCCC(C)C/C=C/C(C)=C/C(=O)OC(C)C` (stereo not given), for which the Potency result was “inactive”.

As for `CNc1cnn(-c2cccc(C(F)(F)F)c2)c(=O)c1Cl`, the Potency result is “inactive”.

Turning to `Sc1ccccc1`, the Potency result was “inactive”.

As for `N#Cc1ccccn1`, the Potency result is “inactive”.

Consider `COP(=S)(OC)SCN1C(=O)c2ccccc2C1=O`, for which the Potency entry is “inactive”.

With `N#CN=C(N)N`, the Potency result is “inactive”.

For `Cc1ccc(O)c(C)c1`, the Potency entry was “inactive”.

For `COS(=O)(=O)OC`, the Potency entry was “inactive”.

Consider `OCc1ccco1`, for which the Potency entry is “inactive”.

With `CSc1nnc(C(C)(C)C)c(=O)n1N`, the Potency result was “inactive”.

In the case of `C=CC(=O)OCC(CC)CCCC` (stereo not given), the Potency result is “inactive”.

On to `O=[N+]([O-])c1ccc(Cl)cc1`, for which the Potency result was “inactive”.

With `O=C/C=C/c1ccccc1`, the Potency entry was “inactive”.

For the compound `CCNc1nc(Cl)nc(NC(C)C)n1`, the Potency result was “inactive”.

As to `OC[C@@H](O)[C@H]1O[C@@H]2O[C@H](C(Cl)(Cl)Cl)O[C@@H]2[C@H]1O`, the Potency result was “inactive”.

As to `O=[N+]([O-])c1cc([As](=O)(O)O)ccc1O`, the Potency result is “inactive”.

Turning to `Cc1ccccc1N`, the Potency entry is “inactive”.

As for `O=C(O)COc1ccccc1`, the Potency entry was “inactive”.

Take `CCOP(=S)(OCC)Oc1cc(C)nc(C(C)C)n1`: the Potency result was “inactive”.

Turning to `Cl[C@H]1OCCO[C@@H]1Cl`, the Potency entry is “inactive”.

`O=S(=O)(O)OOS(=O)(=O)O`: the Potency entry was “inactive”.

In the case of `FC(F)(F)c1ccc(Cl)cc1`, the Potency result was “inactive”.

Turning to `CCOC(=O)CC(SP(=O)(OC)OC)C(=O)OCC` (stereo not given), the Potency entry was “inactive”.

In the case of `CNC(=O)Oc1cccc2ccccc12`, the Potency result is “inactive”.

As to `Cc1ccc(N=C=O)cc1N=C=O`, the Potency entry is “inactive”.

On to `CN1C(=O)CCS(=O)(=O)C1c1ccc(Cl)cc1` (stereo not given), for which the Potency result was “inactive”.

Take `C[C@H]1C(=O)O[C@@H]2CCN3CC=C(COC(=O)[C@](C)(O)[C@]1(C)O)[C@H]23`: the Potency entry was “inactive”.

As for `CN(C)C(=O)Nc1cccc(C(F)(F)F)c1`, the Potency result is “inactive”.

Consider `CC12CC1(C)C(=O)N(c1cc(Cl)cc(Cl)c1)C2=O` (stereo not given), for which the Potency entry is “inactive”.

`Cc1cccc(C)c1N`: the Potency result was “inactive”.

Turning to `Nc1ncc([N+](=O)[O-])s1`, the Potency entry was “inactive”.
